aSyn yeast inh = qHTS of alpha-syn Inhibitors. Yeast expressing alpha-synuclein, growth rescue, BacTiter-Glo, 24 h. 0.14% of 370,000 active. Potency, µM (top dose mostly 46.1 µM), for inactives: at the highest dose growth rescue (activation), actives largely listed as activators. AID 652106, 2013; also: % of control where 0% means no effect; nearly all actives have a fitted effect of over 65% in size
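Readout is rescue of growth in alpha-synuclein-expressing yeast, so inhibitors of toxicity appear as activators. Growth after 24 hr at 30 deg C in galactose medium is quantified by luminescence.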
TDP-43 yeast inh = qHTS of TDP-43 Inhibitors. TDP-43 expressing yeast growth rescue, BacTiter-Glo, 24 h. AID 652104, 2013. 1.8% of 410,000 active. Potency, µM (highest dose often 46.1 µM), inactives show at the top dose growth rescue (activation), usual class: activators; also: % of control where 0% means no effect; nearly all actives have a fitted effect of over 50% in size
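Readout is BacTiter-Glo luminescence of cell growth, so inhibitors register as activators. TDP-43-expressing yeast at OD600=0.02 in galactose medium, after raffinose pregrowth to mid-log, were incubated with compound for 24 hr at 30 deg C.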
Abeta rescue = qHTS for compounds that reverse cellular toxicity of Amyloid beta (A-beta) peptide in yeast: Primary Screen. yeast expressing A-beta42, growth rescue, OD600, 48 h; response scale: 0% DMSO, 100% iron-clioquinol control. Potency, µM (top dose mostly 46.1 µM), most hits filed as activators. 0.063% of 410,000 active. AID 1347071, 2019; also: nearly all actives have a fitted effect of over 55% in size
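Growth rescue measured by 600 nm absorbance after 48 h yeast culture at 30 C with compound. Values normalized between DMSO and an equimolar ferric chloride plus clioquinol control.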
FUS yeast rescue = qHTS for Suppressors of FUS Proteinopathy: Primary screen using FUS-linked yeast assay | AID 1347120, 2019 | S. cerevisiae FUS-expressing, growth rescue, OD600, 24 h | 0.24% of 390,000 active | Potency, µM (doses to about 76.6 µM), actives largely listed as activators;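 also: plate controls were DMSO vehicle for no effect and reference control for full effect; nearly all actives have a fitted effect of over 55% in size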
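Yeast FUS proteinopathy model; galactose-induced FUS (2%), starting OD 0.005. Cpds in dilution series, 24hr, 30C, 99% humidity. Abs 600 nm growth. Pos ctrl CP55940 (top 92uM final); neg ctrl DMSO.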
* hit, by the source's call; [ ] = another dose, or the depositor's remark. Shown are actives, neighbours in structure and some others; about 2.1% of the full set was active somewhere. Calls follow the shape of the dose curve; as a rule, active = well fitted curve in the direction sought with a large enough effect; inconclusive = small, poorly fitted or top-dose-only effect, or another doubt; inactive = no such curve, though single readings can be large; an effect the other way counts as inactive or inconclusive. Potency is read from the fitted curve at half-maximal effect.

`C/C(N)=C(/C#N)C(=O)CSc1nc2ccccc2c(=O)n1Cc1ccc(F)cc1` gave aSyn yeast inh 13%, TDP-43 yeast inh 10µM*, Abeta rescue 13µM* and FUS yeast rescue inactive.
Screening Fc1ccccc1SCc1nnc(-c2ccccc2Br)o1 returned aSyn yeast inh 13%, TDP-43 yeast inh 22µM*, Abeta rescue inactive and FUS yeast rescue inactive.
Screening O=C(CCCOc1ccc(Cl)cc1Cl)N/N=C/c1ccccc1O returned aSyn yeast inh 22µM*, TDP-43 yeast inh inconclusive and Abeta rescue inconclusive.
`COc1ccc(NC(=O)Nc2nc3c(s2)CCCC3)cc1` gave aSyn yeast inh 13µM*, TDP-43 yeast inh 14µM* and Abeta rescue inactive.
CCOC(=O)C1CCCN(C(=O)c2cc(-c3ccccc3)cs2)CC1 (stereo unspecified) was read as aSyn yeast inh -5%, TDP-43 yeast inh 18µM*, Abeta rescue inactive and FUS yeast rescue inactive.
Screening COc1ccccc1Nc1nc(Cl)nc(NC(C)(C)C)n1 returned aSyn yeast inh 0%, TDP-43 yeast inh 22µM*, Abeta rescue inactive and FUS yeast rescue inactive.
For COc1ccc(CNC(=O)c2sc(=O)n(Cc3ccc(-c4ccccc4)cc3)c2C)cc1OC the results were aSyn yeast inh 1%, TDP-43 yeast inh 0%, Abeta rescue inactive and FUS yeast rescue inconclusive.
For CCOC(=O)c1c(NC(=O)CC2Nc3cc(C)c(C)cc3NC2=O)sc(C)c1C (stereo unspecified) the results were aSyn yeast inh 2%, TDP-43 yeast inh -9%, Abeta rescue inactive and FUS yeast rescue inactive.
`CC(C)c1ccc(C2CC(=O)N3CN(Cc4ccco4)CSC3=C2C#N)cc1` (stereo unspecified) gave aSyn yeast inh 14%, TDP-43 yeast inh -4%, Abeta rescue inactive and FUS yeast rescue inactive.
Screening Cc1ccc(OCC(=O)NNC(=O)c2cc(C)[nH]n2)cc1 returned aSyn yeast inh 0%, TDP-43 yeast inh 1%, Abeta rescue inactive and FUS yeast rescue inactive.
COc1ccccc1-c1nnc2sc(COc3ccc(Cl)cc3)nn12 was read as aSyn yeast inh 29%, TDP-43 yeast inh 18µM*, Abeta rescue inactive and FUS yeast rescue inconclusive.
`COc1ccc(Cc2c(-c3ccc(F)cc3)nc3c4ccccc4ccn23)c(C)c1` gave aSyn yeast inh 16%, TDP-43 yeast inh inconclusive, Abeta rescue inactive and FUS yeast rescue inactive.
For Fc1ccc(CSc2nnc(-c3ccccn3)o2)cc1 the results were aSyn yeast inh -2%, TDP-43 yeast inh 13µM*, Abeta rescue inactive and FUS yeast rescue inactive.
Screening CCc1ccc(C2=CC(c3cccc(C)c3)n3c(nc4ccccc43)N2)cc1 (stereo unspecified) returned TDP-43 yeast inh 13µM*, Abeta rescue inactive and FUS yeast rescue inactive.
`Fc1ccccc1N1CCN(c2nc(-c3cccs3)nc3ccccc23)CC1` gave aSyn yeast inh 4%, TDP-43 yeast inh 14µM*, Abeta rescue inactive and FUS yeast rescue inactive.
Cc1nc2c(Br)c(C)nn2c2c1CCC2 was read as aSyn yeast inh 0%, TDP-43 yeast inh 11µM*, Abeta rescue inactive and FUS yeast rescue inactive.
Cc1cc(=O)[nH]c(SCC(=O)N2CCN(c3ccccc3)CC2)n1 was read as TDP-43 yeast inh 16%, Abeta rescue inactive and FUS yeast rescue inactive.
`Cc1ccccc1C(=O)N1CCC(C(=O)Nc2ccc3c(c2)OCCO3)CC1` gave aSyn yeast inh -4%, TDP-43 yeast inh 15%, Abeta rescue inactive and FUS yeast rescue inactive.
For COc1ccc(NC(=O)c2ccco2)cc1NC(=O)c1ccc(OC(C)C)cc1 the results were TDP-43 yeast inh 14µM*, Abeta rescue inactive and FUS yeast rescue inconclusive.
Screening Cc1ccc(Cl)cc1-n1ncc2c(NCCCc3ccccc3)ncnc21 returned TDP-43 yeast inh inconclusive, Abeta rescue inactive and FUS yeast rescue inactive.
C=CCC(=O)OCCCCCCOc1ccc(C(=O)O)cc1 was read as aSyn yeast inh 5%, TDP-43 yeast inh 0%, Abeta rescue inactive and FUS yeast rescue inactive.
COc1ccc(-c2cc(NC(C)=O)c3ncc(-c4cccc(C(F)(F)F)c4)n3c2)c(OC)c1 was read as aSyn yeast inh 23%, TDP-43 yeast inh 13µM*, Abeta rescue inactive and FUS yeast rescue inconclusive.
Screening CNC(=O)Cn1cc(S(=O)(=O)Cc2ccccc2F)c2ccccc21 returned TDP-43 yeast inh inconclusive, Abeta rescue inactive and FUS yeast rescue inactive.
Cc1cccc(C(=O)Nc2nnc(C3=COCCO3)o2)c1 was read as aSyn yeast inh 4%, TDP-43 yeast inh 6%, Abeta rescue inactive and FUS yeast rescue inactive.
`CCSc1nnc2nc3[nH]c4c(C)cccc4c3nn12` gave aSyn yeast inh -1%, TDP-43 yeast inh -15%, Abeta rescue inactive and FUS yeast rescue inactive.
CC(=O)c1cc(-c2ccccc2)n(CC(=O)NC(C)(C)C)c1C was read as aSyn yeast inh -6%, TDP-43 yeast inh 15%, Abeta rescue inactive and FUS yeast rescue inactive.
Screening COc1ccc(-c2noc(=O)n2Cc2ccccc2Cl)cc1 returned aSyn yeast inh 4%, TDP-43 yeast inh 20µM*, Abeta rescue inactive and FUS yeast rescue inactive.
Screening O=C1CC(c2ccccc2)CC2=C1C=Nc1ccccc1N2 (stereo unspecified) returned aSyn yeast inh 1%, TDP-43 yeast inh 0%, Abeta rescue inactive and FUS yeast rescue inactive.
For COc1ccccc1Nc1cc(C)nc2nc(-c3ccccc3)nn12 the results were TDP-43 yeast inh 13µM*, Abeta rescue inactive and FUS yeast rescue inactive.
For COCCNc1nc2cc(-c3ccccc3OC)sc2c(=O)n1C the results were aSyn yeast inh 1%, TDP-43 yeast inh 14µM*, Abeta rescue inactive and FUS yeast rescue inactive.
COc1cc(OC)c(C(=O)OCN2C(=O)c3ccccc3C2=O)cc1OC was read as aSyn yeast inh -8%, TDP-43 yeast inh -1%, Abeta rescue inactive and FUS yeast rescue inactive.
CCCC(=O)NC(=S)Nc1cccc(NC(=O)c2ccccc2Cl)c1 was read as aSyn yeast inh 5%, TDP-43 yeast inh 11µM*, Abeta rescue inactive and FUS yeast rescue inactive.
`CCNS(=O)(=O)c1ccc(Br)c(OC)c1` gave aSyn yeast inh 7%, TDP-43 yeast inh -7%, Abeta rescue inactive and FUS yeast rescue inactive.
`CCOC(=O)[C@]12CCC=C1N(CCC1=CCCCC1)C(=O)[C@H](CC(=O)NCC1CCCCC1)C2` gave aSyn yeast inh 9%, TDP-43 yeast inh 16%, Abeta rescue inactive and FUS yeast rescue inconclusive.
For Clc1ccc(C2Nc3cccc4cccc(c34)N2)c(Cl)c1 the results were aSyn yeast inh 16%, Abeta rescue inconclusive and FUS yeast rescue inactive.
Cc1ccc2onc(CC(=O)Nc3cc(F)ccc3F)c2c1 was read as TDP-43 yeast inh 10µM*, Abeta rescue inactive and FUS yeast rescue inactive.

Screening data from PubChem BioAssay.
